Compound activity deposited in PubChem by National Center for Advancing Translational Sciences (NCATS).
This excerpt belongs to a sample that is enriched for hits.
Epigenetic reg = Quantitative High-Throughput Screen for Regulators of Epigenetic Control. murine LDR cells, GFP reporter derepression, 30 h. Potency, µM (doses to about 53.9 µM), without a hit: at the highest dose GFP activation, usual class: activators. 0.2% of 280,000 active. AID 1865, 2009; further: % of control where 0% means no effect; nearly all actives have a fitted effect of over 60% in size
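Derepression of a silenced CMV-GFP reporter in murine LDR cells is scored by enumerating GFP-positive cells with a laser-scanning microplate cytometer after 30 hours of treatment at 37 C.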
PINK1 modulator = A Quantitative High throughput Screen to Identify Chemical Modulators of PINK1 Expression; Potency, µM (highest dose often 76.6 µM), inactives show at the top dose activation (PINK1 increase), hits mostly activators; 0.2% of 410,000 active; AID 624263, 2012; PINK1 immunofluorescence, high-content cytometry, 24 h; active means well fitted activation curve with a large enough effect; inconclusive means small, poorly fitted or top-dose-only effect; cell line not stated here; further: % of control where 0% means no effect; nearly all actives have a fitted effect of over 65% in size
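Cells are seeded, rested 12 hours, then given compound at five concentrations or DMSO for 24 hours. After fixation, blocking and antibody staining, PINK1 amount and mitochondrial localization are scored; CCCP serves as control.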
HttQ103 aggreg = qHTS Multiplex Assay to Identify Dual Action Probes in a Cell Model of Huntington: Aggregate Formation (GFP) | Potency, µM (top dose mostly 46.1 µM), for the others: at the top dose activity change, negative = inhibition, most hits filed as inhibitors | AID 1688, 2009 | 1.1% of 220,000 active | PC12 HttQ103-GFP aggregates, Acumen cytometry, 40 h; further: on the % scale 0 is the no-effect control and ±100 the full control effect; nearly all actives have a fitted effect of over 60% in size
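Steps: seed 1500 PC12 HTTQ103-GFP cells/well; add tebufenozide, 100 nM final; add compound titration; add ATPLite reagent; quantify GFP aggregates by laser scanning cytometry.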
HTT cytoprotect = qHTS Multiplex Assay to Identify Dual Action Probes in a Cell Model of Huntington: Cytoprotection (ATP); PC12 HTT-Q103 induced, cytoprotection, ATP luminescence, 40 h; Potency, µM (highest dose often 56.4 µM), inactives show cytoprotection (ATP increase), hits mostly activators; 0.14% of 230,000 active; AID 1471, 2008; further: % of control where 0% means no effect; nearly all actives have a fitted effect of over 45% in size
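PC12 cells stably carrying ecdysone-inducible Htt exon 1 (Q103)–GFP were induced with 100 nM tebufenozide (final) alongside library compounds in a dose series. Cytoprotection was scored as retained ATP by ATPlite luminescence.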
The depositor's hits bear a star; ? = inconclusive; . = no result given; ! = not confirmed by another sample; [ ] = another dose, or the depositor's remark. Unless noted, the call rests on the fitted dose curve; in most records, active means well fitted curve in the direction sought with a large enough effect; inconclusive means small, poorly fitted or top-dose-only effect, or another doubt; inactive means no such curve, though single readings can be large; an effect the other way counts as inactive or inconclusive. Potency means the concentration at half of the fitted maximal effect.

SMILES | Epigenetic reg | PINK1 modulator | HttQ103 aggreg | HTT cytoprotect
Cc1ccc(-c2ccc(/C=C3\SC(N4CCOCC4)=NC3=O)o2)cc1 | 3.2% | 0.0% | -0.2% | 2.82µM*
NS(=O)(=O)c1ccc(N/N=C/c2ccc[nH]2)c([N+](=O)[O-])c1 | 1.3% | 3.3% | -4.3%[9.22 µM] | -31.8%[10 µM]
CCOc1ccc(OCCSc2nc3ccccc3[nH]2)cc1 | -1.0% | . | ? | 8.9%[10 µM]
Clc1ccc2c(NCc3ccco3)ncnc2c1 | -7.0% | -1.8% | 14.1µM* | -12.3%
CCCCn1c(=O)[nH]c2ccccc21 | 1.5% | 1.1% | 1.8% | -2.5%
CC(C)(C)NC(=O)Nc1ccc(F)c(Cl)c1 | 0.5% | 0.7% | 12.6µM* | -25.6%
Cc1cccc(C)c1OCc1cc(C(=O)N2CCC(c3ccncc3)CC2)no1 | . | -0.7% | . | .
COc1nc(OC)nc(N2CCC(C(=O)NCC3CCCCC3)CC2)n1 | 0.0% | 9.9%[38.3 µM] | -16.6% | -6.5%
CCOc1ccc(/C=N/NC(=O)C(C)N(c2ccc(OC)cc2)S(C)(=O)=O)cc1OCC (centres undefined) | 2.3% | -1.2% | -14.1% | -9.1%
COc1ccc(N=c2ssnc2Cl)cc1 | 7.0% | -0.7% | 9.0% | -4.4%[10 µM]
Cc1cc(C)cc(NC(=O)/C=C/c2ccc([N+](=O)[O-])s2)c1 | 8.0% | ? | ? | ?
O=C(CNC(=O)c1ccccc1)Oc1cccc(Cl)c1 | . | 0.3% | . | .
c1ccc(C2=Nn3c(nnc3-c3ccncc3)SC2)cc1 | -1.0% | -2.3% | 10µM* | 25.1µM*
O=C(COc1ccc(Br)cc1CNCCc1ccccc1)NCc1ccccc1 | 1.1% | -2.0% | 12.6µM* | -231.4%
COc1cc2c(cc1OC)C1(Nc3c-2c(C)nn3-c2ccccc2)C(=O)Nc2ccccc21 (centres undefined) | ? | 7.4% | -5.2% | 3.55µM*
O=C(N/N=C/c1ccc([N+](=O)[O-])s1)c1ccccc1Br | 3.8% | . | ? | -74.3%
COc1ccc(-c2c(-c3ccsc3)oc3ccc(N4CCOCC4)cc23)cc1 | . | 3.1% | . | .
CCCN1CCc2c(sc(NC(=O)c3ccc(S(=O)(=O)N(C)c4ccccc4)cc3)c2C(=O)NC)C1 | . | 3.9% | . | .
O=C(NNC(=S)Nc1cccc(Cl)c1)c1ccccc1OC(F)F | -1.0% | ? | 11.2µM* | .
CC(=O)Nc1ccccc1C(=O)C(=O)Nc1ccc(F)c(Cl)c1 | . | 0.3% | . | .
O=C(Nc1c(Cl)cccc1Cl)c1cc(=O)n(Cc2ccccc2)c(=O)[nH]1 | -3.4% | 10µM* | 2.7% | 13.1%[10 µM]
O=C(O)CCC(=O)N1N=C(c2c(-c3ccccc3)c3cc(Cl)ccc3[nH]c2=O)CC1c1cccs1 (centres undefined) | 1.0% | 2.0% | -6.3% | 2.82µM*
COc1cc(C(=O)Oc2ccccc2/C=N/NC(=O)c2ccc(Cl)cc2Cl)cc(OC)c1OC | -6.8% | -0.1% | 6.31µM* | -58.5%[10 µM]
O=S(=O)(Nc1nc2ccccc2nc1Nc1cccc(S(=O)(=O)N2CCCCC2)c1)c1ccccc1 | 0.0% | 25.1µM* | ? | -21.4%[10 µM]
Cc1cc(/C=C/c2ccc3cc(N(C)C)ccc3[n+]2C)c(C)n1-c1ccccc1 | 22.4µM* | . | . | .
SMILES | Epigenetic reg | PINK1 modulator | HttQ103 aggreg | HTT cytoprotect
COc1cccc(/C=N/NC(=O)c2cc3c(OC)cccc3[nH]2)c1O | 0.0% | 39.8µM* | 2.24µM* | -86.8%[10 µM]
CCCn1nc(NC(=O)c2cccc(Cl)c2)c2cc3cccc(C)c3nc21 | 15.8µM* | -0.3% | . | .
CCOc1ccccc1C(=O)N1c2ccccc2Sc2ccccc21 | -0.2% | 5.0% | 15.8µM* | ?
CCCC(=O)N1CCN(c2ccc(NC(=O)c3ccc([N+](=O)[O-])o3)cc2)CC1 | ? | -0.5% | 22.4µM* | -72.9%
O=C1c2cccc3c(Nc4ccccc4Cl)c([N+](=O)[O-])cc(c23)C(=O)N1CCO | -1.2% | 1.7% | 10µM* | -73.6%
CCc1ccc(-n2c(SCc3c(C)noc3C)nnc2-c2ccncc2)cc1 | 0.0% | -1.2% | 18.8% | -12.9%
c1ccc2c(Nc3ccc4c(c3)OCCO4)c3c(nc2c1)CCC3 | -1.3% | 39.8µM* | 8.7%[9.22 µM] | -38.4%[1.9 µM]
COCCC(=O)N1CCC(Oc2ccc(C(=O)NCCn3cccn3)cc2)CC1 | . | -0.3% | . | .
CCC(CC)c1nnc(NC(=O)Cc2cccs2)s1 | 0.1% | 2.0% | -7.9%[9.22 µM] | 17.7%[10 µM]
COc1cccc(NC(=S)N(CCc2c(C)[nH]c3ccccc23)Cc2cccs2)c1 | -2.9% | 9.0% | -25.8% | .
CCN1CCN(C2=CC3=CC(=C(C#N)C#N)CCC3CC2)CC1 (centres undefined) | 1.41µM* | ? | 2.82µM* | .
COc1ccc(C)cc1S(=O)(=O)Nc1cc2c3c(c1)CCN3C(=O)CC2 | . | 6.7% | . | .
COc1ccc(/C=C2\CCc3ccccc3C2=O)cc1Cn1nc(C)cc1C | 0.8% | -0.5% | 25.1µM* | -14.0%
CC(C)c1ccc(OCC(=O)NC(Cc2c[nH]c3ccccc23)C(=O)O)cc1 (centres undefined) | -1.5% | 1.6% | ? | -5.7%
O=C1OC(c2ccccc2)(c2cc(Br)ccc2O)c2ccccc21 (centres undefined) | . | -1.8% | . | .
Cn1c(SCC(=O)Nc2nccs2)nnc1-c1ccncc1 | -0.9% | 0.0% | -12.9% | 9.6%
CCOC(=O)N/N=C\c1ccc([N+](=O)[O-])o1 | -1.6% | . | -31.3% | -3.6%
CC1(C)CC(NCCN2CCN(C3=CC(=C(C#N)C#N)CC(C)(C)C3)CC2)=CC(=C(C#N)C#N)C1 | -0.3% | -0.1% | -10.8% | -46.0%
CN(c1ccccc1)S(=O)(=O)c1cccc(NC(=O)c2cc(=O)c3ccccc3o2)c1 | 0.0% | 0.7% | 12.6µM* | -123.2%
CCN1CC=C2C(C1)C(c1ccc(Cl)s1)C(C#N)=C(N)C2(C#N)C#N (centres undefined) | -3.8% | 6.31µM* | -0.1% | -10.7%
CC(=O)/C=C\c1cn(-c2ncc(C(F)(F)F)cc2Cl)c2ccccc12 | 0.6% | 3.4% | ? | -3.9%[10 µM]
COc1ccccc1C(=O)Nc1nnc(-c2ccc3c(c2)CCCC3)o1 | 2.9% | -0.1% | 20µM* | -36.8%
N#CC(C#N)=C1C=C2C=C(N3CCCCCC3)CCC2CC1 (centres undefined) | ? | 11.2µM* | 0.708µM* | -0.6%[10 µM]
CCOc1ccc(Br)cc1/C(C)=N\NC1=NCCN1 | 0.1% | 1.0% | 12.6µM* | -7.9%
CC1=C(C(=O)N(C(C)C)C(C)C)CC(CC(=O)NCCCN(C)C)C(=O)N1CCC1=CCCCC1 (centres undefined) | . | 0.8% | . | .
SMILES | Epigenetic reg | PINK1 modulator | HttQ103 aggreg | HTT cytoprotect
CCCCNc1c(-c2ccc(SC3CCCCC3)c(OC)c2)nc2ccc(C)cn12 | . | 25.1µM* | . | .
c1ccc2c(c1)oc1c(Nc3ccc4c(c3)OCO4)ncnc12 | 0.0% | 3.2% | -14.1% | -29.4%
COCc1ccc([C@@H]2C[C@H]3CN(Cc4cccnc4)C(=O)[C@]34CCCN24)o1 | 1.5% | -0.3% | -28.1%[9.22 µM] | -18.2%[10 µM]
Cc1ccc(N(CC(C)C)S(=O)(=O)c2nnc(NC(=O)C(C)C)s2)cc1 | 0.0% | -0.6% | . | .
CCCN(CCC)CC(O)Cn1cc(/C=C/C(=O)c2ccccc2)c2ccccc21 (centres undefined) | 1.6% | -2.0% | -12.8% | -52.3%
CN(Cc1c(F)cccc1Cl)c1ccc(S(=O)(=O)N2CCOCC2)cn1 | 0.2% | -3.3%[38.3 µM] | 3.55µM* | -42.0%
CCOC(=O)c1cnc(-n2nc(C)cc2C)nc1NCCc1ccccc1 | 2.4% | 28.0% | 12.6µM* | -69.9%
